Only some compounds are listed: those with a hit (about 1.1% of all), similar ones and a draw of the others.
HTR5A inv ctr = counter-screen for OPRM1-OPRD1 inverse agonists: human HTR5A inverse agonism. HTR5A cell line, luminescence. inhibition, % at 9.3 µM. actives 0.083% (n = 340,000). AID 504634; in the data active means inhibition mostly above about 23%, no sharp cut-off; inactive means mostly below about 18%;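 further: 0% = cells with DMSO and 100% = no-cell wells with DMSO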
MOR-DOR inv ag = inverse agonist of human OPRM1-OPRD1 heterodimerization. cell-based MOR-DOR heterodimer luminescence, inverse agonism. inhibition, % at 9.3 µM. actives 0.21% (n = 340,000); in the data active means inhibition above about 22%, passing the limit was not always enough;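 further: 0% = cells with DMSO and 100% = wells without cells with DMSO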
Target sequence (P35372 whole entry, looked up): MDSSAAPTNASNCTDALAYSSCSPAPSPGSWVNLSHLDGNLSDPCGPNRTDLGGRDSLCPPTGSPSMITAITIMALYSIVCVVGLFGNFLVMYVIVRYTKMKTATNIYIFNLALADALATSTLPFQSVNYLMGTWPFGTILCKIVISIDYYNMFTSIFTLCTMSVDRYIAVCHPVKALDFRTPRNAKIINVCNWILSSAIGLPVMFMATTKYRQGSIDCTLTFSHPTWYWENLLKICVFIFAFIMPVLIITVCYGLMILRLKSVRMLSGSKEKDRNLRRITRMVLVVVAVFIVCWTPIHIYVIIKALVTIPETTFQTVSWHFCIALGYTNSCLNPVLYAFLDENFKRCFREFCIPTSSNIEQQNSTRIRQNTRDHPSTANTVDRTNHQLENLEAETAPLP
Target sequence (P41143 whole entry, looked up): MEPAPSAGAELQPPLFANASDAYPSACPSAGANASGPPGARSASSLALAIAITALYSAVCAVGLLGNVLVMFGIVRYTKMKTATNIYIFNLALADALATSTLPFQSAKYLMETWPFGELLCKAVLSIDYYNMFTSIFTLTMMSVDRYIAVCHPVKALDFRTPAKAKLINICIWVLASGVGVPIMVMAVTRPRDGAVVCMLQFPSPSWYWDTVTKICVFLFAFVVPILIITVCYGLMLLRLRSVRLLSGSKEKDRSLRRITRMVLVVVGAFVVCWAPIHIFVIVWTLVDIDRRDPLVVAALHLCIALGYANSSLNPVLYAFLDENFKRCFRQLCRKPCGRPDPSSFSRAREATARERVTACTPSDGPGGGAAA
HTR5A ag ctr = activates human HTR5A in OPRM1-OPRD1 agonist counter-screen; P47898; activation, % at 9.3 µM; HTR5A agonist assay, luminescence, cell-based; actives 0.61% (n = 340,000); AID 504692; in the data active means activation mostly above about 9.5%, no sharp cut-off; inactive means mostly below about 7.6%;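 further: 0% = cells with vehicle only and 100% = reference agonist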
MOR-DOR ag = agonists of human mu-delta opioid receptor heterodimerization | P35372+P41143 | cells, OPRM1-OPRD1 heterodimerization, luminescence | activation, % at 9.3 µM | actives 0.3% (n = 340,000) | AID 504326;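 further: 0% = vehicle-treated cells and 100% = reference agonist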
OPRM1-D1 ag cf = OPRM1-OPRD1 heterodimer agonism, confirmation | shares compounds with MOR-DOR ag | cells, MOR-DOR heterodimerization, luminescence complementation | activation, % at 9.3 µM | actives 45% (n = 830);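 further: 0% = vehicle-treated cells and 100% = reference agonist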
HTR5A ag counter = counter-screen for OPRM1-OPRD1 agonists: human HTR5A agonism | shares compounds with MOR-DOR ag | HTR5A agonist counterscreen, cell luminescence | activation, % at 9.3 µM | actives 8% (n = 830) | AID 504905; in the data active means activation above about 17%;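 further: 0% = vehicle-treated cells and 100% = reference agonist response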
Numbers without * were called inactive; i = inactive; / = not tested or not shown. Unless noted, no stated cut-off is given here; in the data, active means activation above about 18%; inactive means the rest.

SMILES	HTR5A inv ctr	MOR-DOR inv ag	HTR5A ag ctr	MOR-DOR ag	OPRM1-D1 ag cf	HTR5A ag counter
COc1ccc(NC(=O)CN2CCc3ccccc3C2)cc1S(=O)(=O)N1CCOCC1	-16.1	-344.6	2.9	50.9*	3.0	8.3
Cc1nc2nc(C)n(CCN3CCOCC3)c(=O)c2c(-c2cccc([N+](=O)[O-])c2)c1C(=O)CCCCCCCCCCN1CCC(c2ccccc2)(c2ccccc2)CC1	-29.1	-112.7	7.6	25.8*	130.7*	5.8
COc1ccc(CCNCc2cc3ccc(C)cc3[nH]c2=O)cc1OC	1.2	16.9	-0.3	-3.8	/	/
O=S(=O)(NCCSc1nnc(-c2ccco2)n1-c1ccccc1)c1ccccc1	-13.6	-77.7	2.3	18.7*	1.4	15.4
Cc1ccc(Nc2cc(C)nc3c(C)cccc23)cc1	2.9	-136.1	-0.8	28.6*	14.8	-1.0
CC(=O)N(Cc1cc2ccccc2[nH]c1=O)c1ccc(C)cc1	-35.7	6.4	9.7*	-1.4	/	/
Cc1ccc(C2(O)CN(c3ccccc3)C3=[N+]2CCS3)cc1 (stereo not given)	-4.8	-390.7	1.8	76.9*	194.2*	1.4
Cc1cccc(C(=O)NNC(=O)c2cc3cc4ccccc4nc3s2)c1	-5.2	-93.7	2.1	22.3*	5.3	16.2
COc1ccc(N(CC(=O)NCCSc2ccccn2)S(=O)(=O)c2ccccc2)cc1Cl	-2.9	11.8	3.9	-1.7	/	/
CSCCC(NS(=O)(=O)c1ccc(C)cc1)C(=O)N1CCN(C(c2ccccc2)c2ccccc2)CC1 (stereo not given)	-7.9	-278.4	-1.0	57.1*	4.0	7.5
Cc1ccc(C)c(NC(=O)CN(C)C(=O)CC2OC(=O)c3ccccc32)c1 (stereo not given)	8.3	5.3	-2.1	-1.1	/	/
Clc1ccccc1CN1CCN(CCCc2ccccc2)CC1	6.8	-42.0	-2.5	9.0	/	/
Cc1onc(-c2ccccc2Cl)c1C(=O)OCC(=O)N1CCCCC1	4.4	8.8	-1.2	-1.7	/	/
Cc1ccc(C(=O)C2C(c3ccc(-c4ccccc4[N+](=O)[O-])o3)NC(=O)NC2(O)C(F)(F)F)cc1 (stereo not given)	0.2	-113.8	1.9	21.2*	3.8	4.7
CCn1c(SCC(=O)NC2CCCCC2)nc2c(c1=O)SCC2	0.4	17.7	-0.8	-3.3	/	/
Cc1c(NC(=O)/C(C#N)=C/c2ccc(-c3ccccc3Cl)o2)c(=O)n(-c2ccccc2)n1C	-43.6	-14.6	11.9*	2.8	/	/
CCOc1ccc(N2C(=O)C(C)CNC2=S)cc1 (stereo not given)	-17.1	18.0	4.5	-4.1	/	/
Cc1c(C(=O)N(C)C)sc2nc(-c3ccccn3)[nH]c(=O)c12	-8.7	16.0	3.4	-3.2	/	/
CC(=O)Nc1ccc(NC(=O)COc2cccc3c2OC(C)(C)C3)cc1	6.4	13.1	4.2	-2.4	/	/
COc1ccc(C2CC(c3ccc4ccccc4c3OC(C)=O)=NN2C(C)=O)cc1 (stereo not given)	9.7	i	-3.3	129.3*	21.4*	10.5
Cc1ccc(CN2C(=O)CSC2c2ccccc2F)cc1 (stereo not given)	-1.2	-0.2	0.3	0.1	/	/
CC(OC(=O)Cc1ccccc1[N+](=O)[O-])C(=O)NC(=O)NC1CCCCC1 (stereo not given)	-2.5	-10.9	5.4	1.7	/	/
O=C(NCc1ccccc1)C(c1ccc(F)cc1)N(C(=O)c1csnn1)C1CCCC1 (stereo not given)	10.3	-3.3	-3.6	0.6	/	/
O=C(CNc1ccccc1N1CCCC1=O)Nc1cc(C(F)(F)F)ccc1-n1cncn1	-3.8	10.4	-2.7	-1.9	/	/
Cc1ccc(C(=O)N2CCN(S(=O)(=O)c3ccc(Br)cc3)CC2)o1	12.6	19.7	-4.5	-3.7	/	/
SMILES	HTR5A inv ctr	MOR-DOR inv ag	HTR5A ag ctr	MOR-DOR ag	OPRM1-D1 ag cf	HTR5A ag counter
Cc1ccc(NC(=O)CNC(=O)c2sc3ccccc3c2Cl)nc1	-3.7	-134.6	1.5	25.9*	-0.1	-1.2
Cc1cccc(NC(=O)c2cc(-c3cc(C)ccc3O)n[nH]2)c1	4.7	-101.9	-1.2	18.4*	13.5	1.5
O=C1OCc2cccc3cccc1c23	-6.2	1.3	-0.6	-0.2	/	/
O=C(Nc1ccc(Br)cc1)c1cc([N+](=O)[O-])cc([N+](=O)[O-])c1	-8.1	-123.9	3.8	22.4*	12.4	7.3
O=S(=O)(Nc1cc(Cl)ccc1-n1cncn1)c1ccccc1Cl	-8.6	-313.3	3.5	72.8*	-0.6	-1.9
COc1ccc(OC)c(NC(=O)c2cc(-c3cc(Cl)ccc3O)n[nH]2)c1	-47.2	-111.7	9.3	19.2*	0.4	12.4
O=C(Nc1ccc(F)cc1)N1CCN(C(=O)C2CCCO2)CC1 (stereo not given)	-4.6	15.2	2.5	-2.8	/	/
O=C(NCCc1ccccc1)C(c1cccs1)N(C(=O)CCl)c1ccc(Cl)cc1 (stereo not given)	-84.6	i	31.7*	87.1*	13.5	4.0
O=C(Nc1sc2c(c1C(=O)NCCO)CCCC2)c1ccco1	-16.7	6.1	6.2	-1.1	/	/
Cc1c(CCOC(=O)c2cc([N+](=O)[O-])cc([N+](=O)[O-])c2)sc[n+]1CC(=O)c1ccccc1	-17.7	-25.2	6.2	4.9	/	/
CCOC(=O)C1CCN(S(=O)(=O)c2ccc(OC)c(C(=O)N3CCCCC3)c2)CC1	7.1	8.4	-2.5	-1.6	/	/
Cc1cc(/C=C2\SC(=Nc3ccc(F)cc3)NC2=O)c(C)n1-c1ccc(S(N)(=O)=O)cc1	-12.1	i	4.1	125.1*	23.9*	3.0
Cc1nc2cc(NC(=O)c3ccc([N+](=O)[O-])s3)ccc2s1	-17.9	-161.1	9.0	29.8*	1.5	5.7
O=C1C(O)CCN1Cc1ccccc1 (stereo not given)	-10.7	12.9	2.8	-2.6	/	/
COc1ccc(-c2nn(-c3ccccc3)cc2CNCc2cccnc2)c(F)c1	6.7	-96.9	-2.6	21.1*	-1.7	-0.9
COc1cc2ccccc2cc1C(=O)NCC(c1cccs1)N(C)C (stereo not given)	4.9	-375.2	-1.8	71.7*	-0.4	6.2
CCCCn1c(N)c(N(CCC(C)C)C(=O)COC(=O)/C=C/c2ccc(F)cc2)c(=O)[nH]c1=O	-12.3	7.3	3.1	-1.5	/	/
N#Cc1ccc(-c2csc(NC(=O)C3CC3)n2)cc1	-6.8	-3.4	2.4	0.7	/	/
OCC1(CCc2ccccc2)CCN(Cc2cc(F)ccc2-n2cccn2)CC1	1.6	-406.6	-0.9	77.9*	92.3*	-2.8
COc1cccc(C=O)c1OC(=O)N1CCOCC1	0.4	17.1	-0.1	-3.7	/	/
Cc1ccc(C(=O)NCC(=O)Nc2ccc(S(=O)(=O)Nc3cc(C)nc(C)n3)cc2)cc1	-3.4	11.5	1.2	-2.9	/	/

Screens: PubChem BioAssay, The Scripps Research Institute Molecular Screening Center
